EWS-Fli block = EWS/Fli transcriptional activity inhibition; A673 NR0B1-luciferase reporter, viability-normalised; inhibition, % at 12.6 µM; 0.67% of 350,000 active;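 active means mean inhibition of at least 50% after viability correction, with every replicate also passing that limit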;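 further: firefly luciferase signal divided by Alamar Blue viability fluorescence both relative to DMSO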
SIRT5 block = blocks human SIRT5 desuccinylation of peptide; 1.1% of 330,000 active; inhibition, % at 15 µM; Purified SirT5, succinyl-peptide AMC, trypsin-coupled fluorescence; in the data active means inhibition above about 15%
Target sequence (Q9NXA8 whole entry, looked up): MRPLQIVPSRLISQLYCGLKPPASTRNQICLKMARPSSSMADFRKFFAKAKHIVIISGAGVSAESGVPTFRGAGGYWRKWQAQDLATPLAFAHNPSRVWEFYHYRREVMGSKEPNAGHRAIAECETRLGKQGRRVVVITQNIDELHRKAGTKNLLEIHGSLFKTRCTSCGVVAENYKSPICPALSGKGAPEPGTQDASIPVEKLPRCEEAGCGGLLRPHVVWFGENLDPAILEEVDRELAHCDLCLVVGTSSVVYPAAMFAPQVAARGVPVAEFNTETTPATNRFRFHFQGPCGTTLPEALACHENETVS
PAX8 reporter = inhibitors of PAX8 transcriptional activity in RMG-I cells | RMG-I TPO-luciferase reporter, SteadyGlo, 24 h | inhibition, % at 12.6 µM | 1.2% of 360,000 active;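 active means mean replicate inhibition at least 60% with every replicate also reaching 60%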;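 further: luciferase light reporting Pax8 driven TPO promoter activity; plate controls were median of neutral control wells for no effect and mitoxantrone controls for full effect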
PGC1a acetyl inh = PGC1a acetylation modulation, inhibitor mode; U2OS PGC1a acetylation, AlphaScreen anti-acetyl-lysine; with virally co-expressed GCN5 acetyltransferase; inhibition, % at 15.6 µM; 0.17% of 350,000 active; AID 651687;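 active means every replicate shows inhibition of at least 40%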;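 further: 0% = neutral control wells and 100% = positive control wells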
LGR2 antag = Drosophila LGR2 receptor signaling inhibition. HEK293 LGR2, CRE-luciferase, bursicon-stimulated, 4 h. inhibition, % at 9.99 µM. 0.35% of 380,000 active. AID 720647;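 active means drop in luminescence signal, shown as inhibition above about 50% in the replicate tests, limit read from the data, passing the limit was not always enough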;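 further: agonist challenge used bursicon conditioned medium at about half maximal strength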
Ecoli rRNA inh = inhibitors of bacterial rRNA selective over humanized ribosomes. E. coli WT GFP vs humanized-ribosome RFP mutants, fluorescence, 24 h; active compounds read low; DMSO median 0, no signal -100. AID 720706. GFP signal change (wild-type ribosome), % (test concentration not listed). 1.6% of 350,000 active;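 active means significant combined selectivity score with lowered wild-type GFP, culture density cut under 30%, mutant RFP and density less affected; inactive means any of these conditions unmet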
Active calls of the source: *; u = inconclusive; x = no result given. Compounds with a hit are over-represented: about 3.4% of the library has one in this group of screens.

SMILES	EWS-Fli block	SIRT5 block	PAX8 reporter	PGC1a acetyl inh	LGR2 antag	Ecoli rRNA inh
C[C@H]1CN([C@@H](C)CO)C(=O)c2cccc(NC(=O)Nc3cccc4ccccc34)c2O[C@H]1CN(C)C(=O)Nc1ccc2c(c1)OCO2	6.8	4.7	x	5.3	3.5	-5.5
O=S(=O)(Nc1cc(Sc2cccc3cccnc23)c(O)c2ccccc12)c1ccccc1	6.2	0.1	105.2*	x	x	-21.9
C[C@@H]1CN([C@H](C)CO)C(=O)c2cc(-c3ccncc3)cnc2O[C@@H]1CN(C)C(=O)c1ccncc1	-10.9	3.1	x	4.2	2.2	2.0
C[C@H](CO)N1C[C@H](C)[C@H](CN(C)S(=O)(=O)c2cn(C)cn2)OCCCC[C@H](C)Oc2ccc(NC(=O)Nc3ccc(C(F)(F)F)cc3)cc2C1=O	9.8	x	44.7	2.7	7.0	-4.3
CC(=O)N(C)C[C@H]1Oc2c(NC(=O)NC(C)C)cccc2C(=O)N(C)C[C@H]1C	x	x	x	x	x	-1.3
C[C@@H]1[C@@H](Sc2ccccc2)CC(=O)O[C@@H]1c1ccc(-c2ccccc2)cc1	12.6	-1.3	23.6	x	42.0	-1.4
COc1ccc(CN(C)CC(=O)Nc2c(C)cccc2C)c(OC)c1	3.1	0.1	9.8	x	-3.5	1.6
CC[C@H](C)Cc1cn([C@@H](CCCN=C(N)N)C(=O)NCCCCCCCCCCC(=O)N2CCNCC2)nn1	-17.1	-3.1	9.3	x	-6.9	-37.1*
Cc1nc2ccccc2c(=O)n1NC(=O)COc1ccccc1	-1.8	0.9	x	7.3	12.4	10.5
CCOC(=O)c1nn(-c2ccc(C)cc2)cc1O	x	x	x	-8.8	x	x
CCOC(=O)Cn1cc(C#N)c2cccc(CC)c21	1.9	23.9*	7.4	-3.0	11.6	-12.8
O=C(Nn1c(COc2ccccc2)nc2ccccc2c1=O)C(Cl)(Cl)Cl	-27.3	-0.1	6.7	x	-29.5	-15.3*
COc1ccc(C(C)=O)cc1CSc1nnc(-c2ccccc2O)n1-c1ccccc1	13.0	1.3	x	x	5.8	-26.6*
CC(C)C#Cc1cnc2c(c1)C(=O)N([C@@H](C)CO)C[C@H](C)[C@H](CN(C)C(=O)Cc1ccncc1)O2	-3.8	-0.4	3.1	-0.6	-0.4	2.0
NCC[C@@H]1CC[C@H](NC(=O)Nc2ccc(F)cc2)[C@H](CO)O1	-1.1	-1.9	-6.1	5.5	-2.2	-0.5
O=C(O)c1ccc(N/N=C/C=C/c2ccc([N+](=O)[O-])o2)cc1	-21.4	15.2*	-20.2	x	-8.7	-31.8*
C[C@@H]1CN([C@@H](C)CO)C(=O)c2cc(NC(=O)Nc3ccc4c(c3)OCO4)ccc2O[C@@H]1CN(C)C(=O)Nc1ccc(C(F)(F)F)cc1	1.8	16.4*	77.4*	1.0	12.8	-15.1
O=C(C[C@H]1CC[C@@H](NC(=O)Cc2ccccn2)[C@H](CO)O1)NCCCN1CCOCC1	1.1	0.7	-3.5	-3.5	-18.2	2.7
C[C@H]1CN([C@@H](C)CO)S(=O)(=O)c2ccc(C#Cc3cccc(F)c3)cc2O[C@H]1CN(C)CC1CC1	-13.7	-3.8	65.2*	-6.7	7.0	x
CC(C)S(=O)(=O)C1=NSC2=NC(=O)/C(=C\c3ccc(-c4cccc(C(=O)O)c4)o3)C(=N)N21	2.0	21.0*	-2.3	x	5.2	4.0
CCN(c1cccc(C)c1)S(=O)(=O)c1ccc2c(c1)NC(=O)CS2	x	2.3	7.0	-13.3	-10.3	-27.8
CN(C)c1ccc(NC(=S)c2ccccn2)cc1	86.2*	4.7	u	6.5	98.7*	-51.8
CCc1ccc(-c2nc(CSCC(=O)NCc3ccco3)c(C)o2)cc1	83.6*	-3.0	64.4*	x	0.8	-21.4
CNC[C@@H]1Oc2cc(-c3ccccc3F)ccc2S(=O)(=O)N([C@@H](C)CO)C[C@@H]1C	-6.4	x	-5.4	-0.8	-8.4	-0.6
C[C@@H]1CCCCO[C@@H](CN(C)Cc2ccc(Cl)c(Cl)c2)[C@@H](C)CN([C@@H](C)CO)C(=O)c2cc(NS(=O)(=O)c3ccc(Cl)cc3)ccc2O1	6.7	x	29.4	-1.9	6.3	5.1
O=C(NC1CCCCC1)C(c1cccnc1)N(C(=O)CCl)c1cccc(Cl)c1 (stereo not given)	58.2*	-3.6	29.4	-15.3	-10.6	9.6
CC1CCCN(c2ccc3nc4ccccc4c(=O)n3n2)C1 (stereo not given)	43.0	-1.5	35.6	x	61.7*	-18.4*

Compound activity deposited in PubChem BioAssay by Broad Institute.
